Test results taken from PubChem BioAssay (Tox21).
Several values for one entry are separate records, joined by “and”; a condition that tells them apart may be missing. Identical values can stand only once. Inconclusive results are not listed. Where a call stands in place of a potency, no number is given. Where a structure was tested more than once in an assay, its records may differ in their call. Activity calls are given as the source filed them. Calls come from the whole dose curve; as a rule, active = well fitted curve in the direction sought with a large enough effect in the repeat runs; inconclusive = weak or mixed curves; inactive = no such curve, though single readings can be large; an effect the other way counts as inactive or inconclusive.

Assay: A CellTox Green Cytotoxicity Assay to monitor cytotoxicity in HepG2 cells - 24 hour (AID 1224878); note: nearly all actives have a fitted effect of over 45% in size; note: potency is the fitted concentration of half-maximal effect
Conditions: CellTox Green fluorescence; series mostly up to 76.8 µM
Method in brief: (§1)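 Using 1536-well format, dye-containing HepG2 suspension was seeded, allowed 5 h at 37 C/5% CO2, dosed by pintool with compounds, positive and negative controls, and imaged for fluorescence across 40 h.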

Q: For O=C(O)C(Cl)(Cl)Cl, which Potency is on record?
A: The Potency was “inactive”.

Q: For COc1ccccc1N, which Potency is on record?
A: Its Potency is “inactive”.

Q: Which Potency does the source give for O=P1(N(CCCl)CCCl)NCCCO1 (stereo not given) here?
A: The Potency was “inactive”.

Q: Which Potency does the source give for CCC(=O)C(CC(C)N(C)C)(c1ccccc1)c1ccccc1 (stereo not given) here?
A: Its Potency is 39.1 µM (active) and inactive.

Q: For CCC[N+]1(C)CCCC1, which Potency is on record?
A: The Potency was “inactive”.

Q: With CCCCCCCCCCn1cc[n+](C)c1 as the compound, how does the Potency read?
A: The Potency was 44.1 µM (active) and inactive.

Q: With CC(=O)O as the compound, how does the Potency read?
A: The Potency was “inactive”.

Q: Which Potency does the source give for C=CCOC(Cn1ccnc1)c1ccc(Cl)cc1Cl (stereo not given) here?
A: The Potency was 49.1 µM (active).

Q: Which Potency does the source give for CCCCn1cc[n+](C)c1 here?
A: The Potency was “inactive”.

Q: Which Potency does the source give for O=c1[nH]c(=O)n(Cl)c(=O)n1Cl here?
A: Its Potency is “inactive”.

Q: With CCCCCCCCCCCCOS(=O)(=O)O as the compound, how does the Potency read?
A: The Potency was 49 µM (active) and inactive.

Q: For OCCOc1ccccc1, which Potency is on record?
A: The Potency was “inactive”.

Q: For Nc1ccc(Cl)cc1, which Potency is on record?
A: The Potency was “inactive”.

Q: With CC(Cl)(Cl)C(=O)O as the compound, how does the Potency read?
A: Its Potency is “inactive”.

Q: For Cc1cc(-c2ccc(N)c(C)c2)ccc1N, which Potency is on record?
A: Its Potency is “inactive and 43.6 µM (active)”.

Q: For CCCCCCCCCCCCCC[P+](CCCCCC)(CCCCCC)CCCCCC, which Potency is on record?
A: Its Potency is 11 µM (active) and 17.5 µM (active) and inactive.

Q: Which Potency does the source give for O=S(=O)(O)O here?
A: The Potency was “inactive”.

Q: With C1CCC(NC2CCCCC2)CC1 as the compound, how does the Potency read?
A: The Potency was “inactive”.

Q: Which Potency does the source give for COc1ccc(N)cc1 here?
A: Its Potency is “inactive and 219 nM (active)”.

Q: With CCCCn1cc[n+](C)c1C as the compound, how does the Potency read?
A: The Potency was “inactive”.

Q: With CCNc1nc(Cl)nc(NCC)n1 as the compound, how does the Potency read?
A: The Potency was “inactive”.

Q: With CCCCCCn1cc[n+](C)c1 as the compound, how does the Potency read?
A: Its Potency is “inactive”.

Q: With O=C(O)c1nc(Cl)ccc1Cl as the compound, how does the Potency read?
A: The Potency was “inactive”.

Q: With O=[N+]([O-])O as the compound, how does the Potency read?
A: Its Potency is “inactive”.

Q: With O=C(O)CCl as the compound, how does the Potency read?
A: The Potency was “inactive”.

Q: For O=C(O)CC(O)(CC(=O)O)C(=O)O, which Potency is on record?
A: Its Potency is “inactive”.

Q: With O=C(O)C(Cl)Cl as the compound, how does the Potency read?
A: Its Potency is “inactive”.

Q: With CCCCCCCCn1cc[n+](C)c1 as the compound, how does the Potency read?
A: Its Potency is “inactive”.

Q: Which Potency does the source give for Nc1ccc(-c2ccc(N)c(Cl)c2)cc1Cl here?
A: Its Potency is “inactive and 27.5 µM (active)”.

Q: With COP(=O)(OC)C(O)C(Cl)(Cl)Cl (stereo not given) as the compound, how does the Potency read?
A: The Potency was “inactive”.

Q: With CCC[N+]1(C)CCCCC1 as the compound, how does the Potency read?
A: Its Potency is “inactive”.

Assay: A CellTox Green Cytotoxicity Assay to monitor cytotoxicity in HepG2 cells - 40 hour (AID 1224879); note: nearly all actives have a fitted effect of over 40% in size; note: potency is the fitted concentration of half-maximal effect
Conditions: CellTox Green fluorescence; series mostly up to 76.8 µM
Method in brief: as §1

Q: With O=C(O)C(Cl)(Cl)Cl as the compound, how does the Potency read?
A: Its Potency is “inactive”.

Q: For COc1ccccc1N, which Potency is on record?
A: Its Potency is “inactive”.

Q: Which Potency does the source give for O=P1(N(CCCl)CCCl)NCCCO1 (stereo not given) here?
A: The Potency was “inactive”.

Q: With CCC(=O)C(CC(C)N(C)C)(c1ccccc1)c1ccccc1 (stereo not given) as the compound, how does the Potency read?
A: Its Potency is 43.8 µM (active) and 48.6 µM (active).

Q: For CCC[N+]1(C)CCCC1, which Potency is on record?
A: Its Potency is “inactive”.

Q: For CCCCCCCCCCn1cc[n+](C)c1, which Potency is on record?
A: Its Potency is 44.1 µM (active) and 48.9 µM (active).

Q: For CC(=O)O, which Potency is on record?
A: The Potency was “inactive”.

Q: With C=CCOC(Cn1ccnc1)c1ccc(Cl)cc1Cl (stereo not given) as the compound, how does the Potency read?
A: Its Potency is 49.1 µM (active).

Q: With CCCCn1cc[n+](C)c1 as the compound, how does the Potency read?
A: Its Potency is “inactive”.

Q: With O=c1[nH]c(=O)n(Cl)c(=O)n1Cl as the compound, how does the Potency read?
A: Its Potency is “inactive”.

Q: With CCCCCCCCCCCCOS(=O)(=O)O as the compound, how does the Potency read?
A: The Potency was 49 µM (active) and inactive.

Q: Which Potency does the source give for OCCOc1ccccc1 here?
A: The Potency was “inactive”.

Q: Which Potency does the source give for Nc1ccc(Cl)cc1 here?
A: The Potency was “inactive”.

Q: With CC(Cl)(Cl)C(=O)O as the compound, how does the Potency read?
A: Its Potency is “inactive”.

Q: Which Potency does the source give for Cc1cc(-c2ccc(N)c(C)c2)ccc1N here?
A: Its Potency is “inactive and 43.6 µM (active)”.

Q: With CCCCCCCCCCCCCC[P+](CCCCCC)(CCCCCC)CCCCCC as the compound, how does the Potency read?
A: The Potency was 12.4 µM (active) and 17.5 µM (active) and 48.9 µM (active).

Q: With O=S(=O)(O)O as the compound, how does the Potency read?
A: The Potency was “inactive”.

Q: With C1CCC(NC2CCCCC2)CC1 as the compound, how does the Potency read?
A: Its Potency is “inactive”.

Q: With COc1ccc(N)cc1 as the compound, how does the Potency read?
A: The Potency was “inactive and 245 nM (active)”.

Q: With CCCCn1cc[n+](C)c1C as the compound, how does the Potency read?
A: The Potency was “inactive”.

Q: With CCNc1nc(Cl)nc(NCC)n1 as the compound, how does the Potency read?
A: Its Potency is “inactive”.

Q: Which Potency does the source give for CCCCCCn1cc[n+](C)c1 here?
A: The Potency was “inactive”.

Q: For O=C(O)c1nc(Cl)ccc1Cl, which Potency is on record?
A: The Potency was “inactive”.

Q: For O=[N+]([O-])O, which Potency is on record?
A: The Potency was “inactive”.

Q: For O=C(O)CCl, which Potency is on record?
A: The Potency was “inactive”.

Q: Which Potency does the source give for O=C(O)CC(O)(CC(=O)O)C(=O)O here?
A: The Potency was “inactive”.

Q: For O=C(O)C(Cl)Cl, which Potency is on record?
A: The Potency was “inactive”.

Q: For CCCCCCCCn1cc[n+](C)c1, which Potency is on record?
A: Its Potency is “inactive”.

Q: Which Potency does the source give for Nc1ccc(-c2ccc(N)c(Cl)c2)cc1Cl here?
A: The Potency was 15.6 µM (active) and 12.9 µM (active) and 27.5 µM (active).

Q: For COP(=O)(OC)C(O)C(Cl)(Cl)Cl (stereo not given), which Potency is on record?
A: Its Potency is “inactive”.

Q: With CCC[N+]1(C)CCCCC1 as the compound, how does the Potency read?
A: The Potency was “inactive”.

Assay: qHTS RealTime-Glo MT Cell Viability Assay in HEK293 cells - 0 hour (AID 1224880); note: top concentration of the series differs between compounds; nearly all actives have a fitted effect of over 45% in size
Conditions: RealTime-Glo luminescence; series mostly up to 76.8 µM
Method in brief: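 Viable HEK293 cells reduce a cell-permeant prosubstrate; the product diffuses out and is consumed by NanoLuc in the medium to give light. Compounds went in after a 5 h incubation and plates were read over the treatment course.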

Q: With O=C(O)C(Cl)(Cl)Cl as the compound, how does the outcome read?
A: Its outcome is “inactive”.

Q: For CCCCCCCCCCCCn1cc[n+](C)c1, which outcome is on record?
A: Its outcome is “inactive”.

Q: Which outcome does the source give for COc1ccccc1N here?
A: The outcome was “inactive”.

Q: Which outcome does the source give for Oc1cccc2cccnc12 here?
A: The outcome was “inactive”.

Q: Which outcome does the source give for O=P1(N(CCCl)CCCl)NCCCO1 (stereo not given) here?
A: The outcome was “inactive”.

Q: With CCC(=O)C(CC(C)N(C)C)(c1ccccc1)c1ccccc1 (stereo not given) as the compound, how does the outcome read?
A: Its outcome is “inactive”.

Q: Which outcome does the source give for CCC[N+]1(C)CCCC1 here?
A: Its outcome is “inactive”.

Q: Which outcome does the source give for CCCCCCCCCCn1cc[n+](C)c1 here?
A: The outcome was “inactive”.

Q: Which outcome does the source give for CC(=O)O here?
A: Its outcome is “inactive”.

Q: With C=CCOC(Cn1ccnc1)c1ccc(Cl)cc1Cl (stereo not given) as the compound, how does the outcome read?
A: Its outcome is “inactive”.

Q: For CCCCn1cc[n+](C)c1, which outcome is on record?
A: The outcome was “inactive”.

Q: With O=c1[nH]c(=O)n(Cl)c(=O)n1Cl as the compound, how does the outcome read?
A: Its outcome is “inactive”.

Q: For CCCCCCCCCCCCOS(=O)(=O)O, which outcome is on record?
A: The outcome was “inactive”.

Q: With OCCOc1ccccc1 as the compound, how does the outcome read?
A: Its outcome is “inactive”.

Q: Which outcome does the source give for Nc1ccc(Cl)cc1 here?
A: The outcome was “inactive”.

Q: For CC(Cl)(Cl)C(=O)O, which outcome is on record?
A: The outcome was “inactive”.

Q: For Cc1cc(-c2ccc(N)c(C)c2)ccc1N, which outcome is on record?
A: Its outcome is “inactive”.

Q: Which outcome does the source give for CCCCCCCCCCCCCC[P+](CCCCCC)(CCCCCC)CCCCCC here?
A: Its outcome is “inactive”.

Q: With O=S(=O)(O)O as the compound, how does the outcome read?
A: The outcome was “inactive”.

Q: Which outcome does the source give for C1CCC(NC2CCCCC2)CC1 here?
A: Its outcome is “inactive”.

Q: With COc1ccc(N)cc1 as the compound, how does the outcome read?
A: The outcome was “inactive”.

Q: For CCCCn1cc[n+](C)c1C, which outcome is on record?
A: Its outcome is “inactive”.

Q: Which outcome does the source give for CCNc1nc(Cl)nc(NCC)n1 here?
A: Its outcome is “inactive”.

Q: Which outcome does the source give for CCCCCCn1cc[n+](C)c1 here?
A: The outcome was “inactive”.

Q: Which outcome does the source give for O=C(O)c1nc(Cl)ccc1Cl here?
A: Its outcome is “inactive”.

Q: With O=[N+]([O-])O as the compound, how does the outcome read?
A: Its outcome is “inactive”.

Q: Which outcome does the source give for O=C(O)CCl here?
A: The outcome was “inactive”.

Q: With O=C(O)CC(O)(CC(=O)O)C(=O)O as the compound, how does the outcome read?
A: Its outcome is “inactive”.

Q: Which outcome does the source give for O=C(O)C(Cl)Cl here?
A: Its outcome is “inactive”.

Q: Which outcome does the source give for CCCCCCCCn1cc[n+](C)c1 here?
A: The outcome was “inactive”.

Q: For Nc1ccc(-c2ccc(N)c(Cl)c2)cc1Cl, which outcome is on record?
A: Its outcome is “inactive”.

Q: With COP(=O)(OC)C(O)C(Cl)(Cl)Cl (stereo not given) as the compound, how does the outcome read?
A: Its outcome is “inactive”.

Q: For CCC[N+]1(C)CCCCC1, which outcome is on record?
A: Its outcome is “inactive”.
